Experimental data from PubChem BioAssay (NCI).
The panel holds about 79,000 compounds, 15% with a hit somewhere; the sample as a whole holds those more often. Values without a mark were called inactive. The source made the active and inactive calls. No stated cut-off is given here; in the data, active means growth inhibition above about 70%; inactive means the rest.

How the values were obtained:
[1] = NCI Yeast Anticancer Drug Screen. Data for the rad52 strain (AID 147);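 further: 0% = growth of vehicle-treated control cultures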; details: S. cerevisiae rad52 mutant growth inhibition, stronger effect = higher value
How it was run: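 DNA repair-defective yeast; compound exposure; growth scored against vehicle controls.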

[2] = NCI Yeast Anticancer Drug Screen. Data for the wt1 strain (AID 149);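 further: 0% = growth of vehicle-treated wt1 cultures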; details: S. cerevisiae wt1 strain (SPY 50644) growth inhibition, stronger effect = higher value
How it was run: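 Readout: yeast growth inhibition, normalised to vehicle controls, in the wt1 strain exposed to test compounds.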

[3] = NCI Yeast Anticancer Drug Screen. Data for the rad50EPP+ strain (AID 151);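 further: 0% = growth of vehicle-treated control cultures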; details: S. cerevisiae rad50 mutant strain, stronger effect = higher value
How it was run: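 rad50EPP+ yeast treated with test compounds. Readout: growth vs vehicle control.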

[4] = NCI Yeast Anticancer Drug Screen. Data for the mgt1 strain (AID 153); details: S. cerevisiae mgt1 mutant growth inhibition, stronger effect = higher value
How it was run: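 Growth inhibition relative to vehicle controls was scored for the mgt1 yeast strain after compound exposure.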

[5] = NCI Yeast Anticancer Drug Screen. Data for the rad50 strain (AID 155);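 further: 0% = growth of vehicle-only cultures of the same strain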; details: S. cerevisiae rad50 strain growth inhibition, stronger effect = higher value
How it was run: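 Compounds were tested on a yeast strain with an engineered DNA damage repair alteration; the reported value is growth inhibition normalised to vehicle treatment.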

[6] = NCI Yeast Anticancer Drug Screen. Data for the mec2-1 strain (AID 157); details: S. cerevisiae mec2-1 strain, stronger effect = higher value
How it was run: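 Growth inhibition is read against vehicle-treated controls after compound exposure of the mec2-1 yeast strain, which is defective in DNA damage repair or cell cycle control.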

[7] = NCI Yeast Anticancer Drug Screen. Data for the sgs1 mgt1 strain (AID 161);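 further: 0% = growth of cultures given vehicle only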; details: S. cerevisiae sgs1 mgt1 strain, stronger effect = higher value
How it was run: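 Yeast cells carrying a defined DNA-repair defect were exposed to test compounds. Growth inhibition was measured relative to vehicle-treated controls.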

[8] = NCI Yeast Anticancer Drug Screen. Data for the CLN2oe strain (AID 163);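 further: 0% = growth of vehicle-only control cultures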; details: S. cerevisiae CLN2oe strain, stronger effect = higher value
How it was run: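 Compound-treated yeast; growth vs vehicle ctrl = % inhibition. Genetically altered strain (cell-cycle control).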

[9] = NCI Yeast Anticancer Drug Screen. Data for the cln2 rad14 strain (AID 165);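 further: 0% = growth equal to vehicle treated cultures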; details: S. cerevisiae cln2 rad14 strain, stronger effect = higher value
How it was run: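 Growth inhibition, relative to vehicle-treated controls, is the read-out. The test organism is a yeast strain with defined genetic alterations, cln2 rad14.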

[10] = NCI Yeast Anticancer Drug Screen. Data for the bub3 strain (AID 167); details: S. cerevisiae bub3 mutant strain, stronger effect = higher value
How it was run: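 Growth of a checkpoint-deficient yeast mutant is measured after compound exposure. Values represent inhibition relative to vehicle.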

[11] = NCI Yeast Anticancer Drug Screen. Data for the wt2 strain (AID 169);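 further: 0% = growth of vehicle-treated yeast cultures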; details: S. cerevisiae wt2 strain growth inhibition, stronger effect = higher value
How it was run: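 Compound exposure of yeast; growth compared with vehicle controls; inhibition reported.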

[12] = NCI Yeast Anticancer Drug Screen. Data for the mlh1 strain (AID 171);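 further: 0% = growth of vehicle-treated control cultures of the same strain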; details: S. cerevisiae mlh1 strain growth inhibition, stronger effect = higher value
How it was run: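 Compounds are applied to a genetically altered yeast strain, and its growth is compared with that of vehicle-treated cultures to give percent inhibition.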

[13] = NCI Yeast Anticancer Drug Screen. Data for the sgs1 strain (AID 173);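 further: 0% = growth of vehicle-only control cultures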; details: S. cerevisiae sgs1 mutant, stronger effect = higher value
How it was run: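 Compounds applied to genetically altered yeast; growth compared with vehicle-treated cultures to give % inhibition.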

[14] = NCI Yeast Anticancer Drug Screen. Data for the mlh1 rad18 strain (AID 175); details: S. cerevisiae mlh1 rad18 strain growth inhibition, stronger effect = higher value
How it was run: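 Cells of a genetically altered yeast strain, deficient in DNA damage repair, were treated with compound. Their growth was then compared with that of vehicle-treated cultures to give inhibition.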

[15] = NCI Yeast Anticancer Drug Screen. Data for the rad18 strain (AID 177); details: S. cerevisiae rad18 mutant growth inhibition, stronger effect = higher value
How it was run: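 Compounds are applied to a repair-deficient yeast strain, and growth is compared with that of vehicle-treated cultures to give percent inhibition.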

[16] = NCI Yeast Anticancer Drug Screen. Data for the rad14 strain (AID 159);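 further: 0% = growth of vehicle-treated control cultures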; details: S. cerevisiae rad14 strain growth inhibition, stronger effect = higher value
How it was run: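 Compound-treated yeast with a defined DNA-repair lesion; growth inhibition normalised to vehicle-treated cultures.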

[17] = at 5.0 µM (retest, dose inferred, filed as 0.5)
[18] = at 50.0 µM (retest, dose inferred, filed as 5.0)

NNc1ccccc1-c1nc2ccccc2[nH]1
growth inhibition ([1]; at 1.2 µM): 1%
growth inhibition ([1]; at 3.7 µM): 7%
growth inhibition ([1]; at 11.0 µM): 9%
growth inhibition ([1]; at 33.0 µM): 17%
growth inhibition ([1]; at 100.0 µM): 60%
growth inhibition ([2]; at 1.2 µM): -4%
growth inhibition ([2]; at 3.7 µM): -3%
growth inhibition ([2]; at 11.0 µM): -5%
growth inhibition ([2]; at 33.0 µM): -4%
growth inhibition ([2]; at 100.0 µM): 25%
growth inhibition ([3]; at 1.2 µM): 2%
growth inhibition ([3]; at 3.7 µM): 6%
growth inhibition ([3]; at 11.0 µM): 12%
growth inhibition ([3]; at 33.0 µM): 24%
growth inhibition ([3]; at 100.0 µM): 59%
growth inhibition ([4]; at 1.2 µM): -3%
growth inhibition ([4]; at 3.7 µM): -2%
growth inhibition ([4]; at 11.0 µM): 0%
growth inhibition ([4]; at 33.0 µM): -1%
growth inhibition ([4]; at 100.0 µM): 48%
growth inhibition ([5]; at 1.2 µM): -1%
growth inhibition ([5]; at 3.7 µM): 5%
growth inhibition [5, 17]: -144%
growth inhibition ([5]; at 11.0 µM): 6%
growth inhibition ([5]; at 33.0 µM): 26%
growth inhibition [5, 18]: 53%
growth inhibition ([5]; at 50.0 µM): 75.9% (active)
growth inhibition ([5]; at 100.0 µM): 60%
growth inhibition ([6]; at 1.2 µM): 3%
growth inhibition ([6]; at 3.7 µM): 3%
growth inhibition [6, 17]: -50%
growth inhibition ([6]; at 11.0 µM): 2%
growth inhibition ([6]; at 33.0 µM): 1%
growth inhibition [6, 18]: -40%
growth inhibition ([6]; at 50.0 µM): 48.4%
growth inhibition ([6]; at 100.0 µM): 20%
growth inhibition [7, 17]: -61%
growth inhibition [7, 18]: 27%
growth inhibition ([7]; at 50.0 µM): 11.7%
growth inhibition ([8]; at 1.2 µM): -2%
growth inhibition ([8]; at 3.7 µM): -1%
growth inhibition ([8]; at 11.0 µM): -3%
growth inhibition ([8]; at 33.0 µM): -9%
growth inhibition ([8]; at 100.0 µM): 35%
growth inhibition [9, 17]: -63%
growth inhibition [9, 18]: -73%
growth inhibition ([9]; at 50.0 µM): 32.1%
growth inhibition ([10]; at 1.2 µM): -6%
growth inhibition ([10]; at 3.7 µM): -4%
growth inhibition [10, 17]: -65%
growth inhibition ([10]; at 11.0 µM): -3%
growth inhibition ([10]; at 33.0 µM): -3%
growth inhibition [10, 18]: -30%
growth inhibition ([10]; at 50.0 µM): 76.9% (active)
growth inhibition ([10]; at 100.0 µM): 30%
growth inhibition ([11]; at 1.2 µM): 1%
growth inhibition ([11]; at 3.7 µM): 0%
growth inhibition ([11]; at 11.0 µM): -1%
growth inhibition ([11]; at 33.0 µM): -1%
growth inhibition ([11]; at 100.0 µM): 47%
growth inhibition ([12]; at 1.2 µM): 6%
growth inhibition ([12]; at 3.7 µM): -3%
growth inhibition ([12]; at 11.0 µM): -3%
growth inhibition ([12]; at 33.0 µM): -3%
growth inhibition ([12]; at 100.0 µM): 47%
growth inhibition ([13]; at 1.2 µM): 0%
growth inhibition ([13]; at 3.7 µM): 1%
growth inhibition ([13]; at 11.0 µM): 0%
growth inhibition ([13]; at 33.0 µM): -1%
growth inhibition ([13]; at 100.0 µM): 47%
growth inhibition [14, 17]: -114%
growth inhibition [14, 18]: -3%
growth inhibition ([14]; at 50.0 µM): 91% (active)
growth inhibition ([15]; at 1.2 µM): 0%
growth inhibition ([15]; at 3.7 µM): -2%
growth inhibition ([15]; at 11.0 µM): 0%
growth inhibition ([15]; at 33.0 µM): 0%
growth inhibition ([15]; at 100.0 µM): 48%

NC(N)=NC(N)=Nc1ccccc1 (tested in a mixture with another compound)
growth inhibition ([1]; at 1.2 µM): -3%
growth inhibition ([1]; at 3.7 µM): -5%
growth inhibition ([1]; at 11.0 µM): -7%
growth inhibition ([1]; at 33.0 µM): 2%
growth inhibition ([1]; at 100.0 µM): 48%
growth inhibition ([2]; at 1.2 µM): -1%
growth inhibition ([2]; at 3.7 µM): -1%
growth inhibition ([2]; at 11.0 µM): 0%
growth inhibition ([2]; at 33.0 µM): 11%
growth inhibition ([2]; at 100.0 µM): 32%
growth inhibition ([3]; at 1.2 µM): -1%
growth inhibition ([3]; at 3.7 µM): -2%
growth inhibition ([3]; at 11.0 µM): -16%
growth inhibition ([3]; at 33.0 µM): -9%
growth inhibition ([3]; at 100.0 µM): 18%
growth inhibition ([4]; at 1.2 µM): -1%
growth inhibition ([4]; at 3.7 µM): -2%
growth inhibition ([4]; at 11.0 µM): 0%
growth inhibition ([4]; at 33.0 µM): 6%
growth inhibition ([4]; at 100.0 µM): 41%
growth inhibition ([5]; at 1.2 µM): 2%
growth inhibition ([5]; at 3.7 µM): -3%
growth inhibition [5, 17]: -2%
growth inhibition ([5]; at 11.0 µM): 1%
growth inhibition ([5]; at 33.0 µM): 1%
growth inhibition [5, 18]: 7%
growth inhibition ([5]; at 50.0 µM): 56.6%
growth inhibition ([5]; at 100.0 µM): 55%
growth inhibition ([6]; at 1.2 µM): 3%
growth inhibition ([6]; at 3.7 µM): 3%
growth inhibition [6, 17]: 4%
growth inhibition ([6]; at 11.0 µM): 4%
growth inhibition ([6]; at 33.0 µM): 12%
growth inhibition [6, 18]: 16%
growth inhibition ([6]; at 50.0 µM): 35.7%
growth inhibition ([6]; at 100.0 µM): 48%
growth inhibition ([16]; at 1.2 µM): -1%
growth inhibition ([16]; at 3.7 µM): -15%
growth inhibition ([16]; at 11.0 µM): -11%
growth inhibition ([16]; at 33.0 µM): -19%
growth inhibition ([16]; at 100.0 µM): 60%
growth inhibition [7, 17]: 3%
growth inhibition [7, 18]: -6%
growth inhibition ([7]; at 50.0 µM): 66.8%
growth inhibition [9, 17]: 33%
growth inhibition [9, 18]: -77%
growth inhibition ([9]; at 50.0 µM): 23.6%
growth inhibition ([10]; at 1.2 µM): -7%
growth inhibition ([10]; at 3.7 µM): 2%
growth inhibition [10, 17]: 20%
growth inhibition ([10]; at 11.0 µM): 10%
growth inhibition ([10]; at 33.0 µM): 9%
growth inhibition [10, 18]: 6%
growth inhibition ([10]; at 50.0 µM): 49.8%
growth inhibition ([10]; at 100.0 µM): 29%
growth inhibition ([11]; at 1.2 µM): -1%
growth inhibition ([11]; at 3.7 µM): -1%
growth inhibition ([11]; at 11.0 µM): 3%
growth inhibition ([11]; at 33.0 µM): 20%
growth inhibition ([11]; at 100.0 µM): 77% (active)
growth inhibition ([12]; at 1.2 µM): 5%
growth inhibition ([12]; at 3.7 µM): 4%
growth inhibition ([12]; at 11.0 µM): 5%
growth inhibition ([12]; at 33.0 µM): -13%
growth inhibition ([12]; at 100.0 µM): 41%
growth inhibition ([13]; at 1.2 µM): 2%
growth inhibition ([13]; at 3.7 µM): 7%
growth inhibition ([13]; at 11.0 µM): 20%
growth inhibition ([13]; at 33.0 µM): 49%
growth inhibition ([13]; at 100.0 µM): 90% (active)
growth inhibition [14, 17]: -4%
growth inhibition [14, 18]: -9%
growth inhibition ([14]; at 50.0 µM): 47%
growth inhibition ([15]; at 1.2 µM): 3%
growth inhibition ([15]; at 3.7 µM): -3%
growth inhibition ([15]; at 11.0 µM): 3%
growth inhibition ([15]; at 33.0 µM): 6%
growth inhibition ([15]; at 100.0 µM): 61%
